About 80 (0.5%) of roughly 16,000 compounds were called active. Rule as the data show it: active = activation above about 15%; inactive = the rest. Only a selection was taken, and actives are over-represented in it overall.

The test deals with Galanin receptor type 2 (Rattus norvegicus) (UniProt O08726). Kind of test: agonists of rat galanin receptor 2 (GALR2) (AID 833). The settings on record: cell-based GALR2 agonist screen; at 10 µM; hits give high values.
Galanin receptor type 2 (Rattus norvegicus), sequence (O08726 whole entry, looked up): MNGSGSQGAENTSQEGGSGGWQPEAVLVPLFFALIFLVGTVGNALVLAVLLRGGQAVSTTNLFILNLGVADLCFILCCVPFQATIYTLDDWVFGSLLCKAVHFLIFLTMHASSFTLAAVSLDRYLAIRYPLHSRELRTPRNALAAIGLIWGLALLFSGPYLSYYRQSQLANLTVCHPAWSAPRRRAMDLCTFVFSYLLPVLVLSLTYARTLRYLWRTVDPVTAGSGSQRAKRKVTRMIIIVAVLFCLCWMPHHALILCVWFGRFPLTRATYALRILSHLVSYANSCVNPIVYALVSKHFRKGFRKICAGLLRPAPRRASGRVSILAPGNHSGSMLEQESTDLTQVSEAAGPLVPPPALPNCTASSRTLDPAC
Consider `O=S(=O)(Oc1ccc(C2SCCS2)cc1)c1ccc(Br)cc1`, for which the activation was -1.98% (inactive).
With `CN(NC(=O)c1ccc(Cl)s1)c1cnn(-c2cc(Cl)cc(Cl)c2)c(=O)c1Cl`, the activation is -2.83% (inactive).
In the case of `O=C(c1cnn(-c2ccc(Cl)cc2)n1)c1cccs1`, the activation was -6.45% (inactive).
The same measure for `N#Cc1ccc(N2CCN(C(=O)c3ccco3)CC2)cc1`: -9.07% (inactive); for `Cc1ccc(SCC(=O)Nc2ccc(F)cc2F)cc1`: -5.06% (inactive).
For the compound `N/C(=N\O)c1ccc2nonc2c1`, the activation was -8.97% (inactive).
As for `CSc1nsc(SC)c1C(=O)NC(=O)NNc1ccc(F)c(Cl)c1`, the activation was -2.68% (inactive).
As to `Cc1cc(S(=O)(=O)O/N=C(\N)c2snnc2C)cc(C)c1F`, the activation is -5.04% (inactive).
The same measure for `N#Cc1c(-c2cccs2)cc(-c2cccs2)nc1N`: 10.7% (inactive); for `CCc1ccnc(NS(=O)(=O)c2ccc3c(c2)OCCO3)c1`: -1.48% (inactive); for `S=C1NCN(CCCn2ccnc2)CN1`: -6.28% (inactive).
For `N/C(=N\OCc1noc(-c2ccsc2)n1)c1ccc(C(F)(F)F)cc1`, the activation was -8% (inactive).
For `CCN=C(NCC)Nc1ccc(Cl)cc1`, the activation was -7.95% (inactive).
Consider `CCOC(=O)/C=C(/Nc1ccccc1SC)c1ccccc1`, for which the activation is -8.09% (inactive).
In the case of `CC(=O)c1ccc(C#Cc2ccccc2)cc1`, the activation was -6.33% (inactive).
In the case of `O=C(NCc1csc(-c2cccs2)n1)Nc1ccccc1-c1ccccc1`, the activation was -9.54% (inactive).
Regarding `CC1CC(NC(=O)/C(C#N)=C/c2ccc[nH]2)CC(C)(C)C1` (stereo not drawn), the activation is -10.3% (inactive).
In the case of `O=[N+]([O-])c1ccc(-c2nnnn2Cc2c(Cl)cccc2Cl)cc1`, the activation was -2.65% (inactive).
In the case of `Cc1onc(-c2ccccc2)c1CNS(=O)(=O)c1ccc(-c2ccccn2)s1`, the activation was -9.42% (inactive).
In the case of `N#Cc1ccc(N2CCSCC2)cc1[N+](=O)[O-]`, the activation was -4.09% (inactive).
With `O=C(NCCO)NCCSc1ccc(F)cc1`, the activation is -4.7% (inactive).
For the compound `O=c1oc2c3ccccc3c3oc(=O)sc3c2s1`, the activation is 16.7% (active).
Regarding `CCOc1ccc(C(N)=O)c(SCC(=O)O)c1`, the activation is -10.1% (inactive).
Take `O=c1[nH]c2c(=O)[nH]c(=S)[nH]c2nc1/C=C(\O)c1ccccc1`: the activation is -5.76% (inactive).
On to `O=S(=O)(Oc1ccc(Cl)c(Cl)c1)c1c(Cl)sc(Cl)c1Br`, for which the activation is -7.23% (inactive).
As to `N/C(=N\OC(=O)Nc1ccccc1)c1ccc(Oc2c(Cl)cncc2Cl)cc1`, the activation is -6.45% (inactive).
In the case of `CCOC(=O)CN1C(=O)/C(=C\c2ccc(C)o2)N=C1c1ccccc1`, the activation was -8.17% (inactive).
For `NS(=O)(=O)c1cc(Br)ccc1I`, the activation was -1.14% (inactive).
With `COc1ccc(C2CC(c3cccs3)=Nc3ccccc3S2)c(Cl)c1OC` (stereo not drawn), the activation is -10.3% (inactive).
On to `CNC(=S)NNC(=O)CSc1cccs1`, for which the activation was -6.57% (inactive).
As to `O=C(Cc1cc(F)cc(F)c1)n1nccc1-c1cccs1`, the activation was -4.48% (inactive).
As to `CC(=O)/C(=C\N(C)C)c1ncccc1[N+](=O)[O-]`, the activation is -5.71% (inactive).
In the case of `CC(C)S(=O)(=O)c1cscc1N/C=C(/C#N)C(=O)c1cccs1`, the activation is -2.65% (inactive).
As for `CCCN(CCC)S(=O)(=O)c1ccc(C(=O)N2CC3CCC(CC3)C2)cc1`, the activation is -5.35% (inactive).
Then `O=[N+]([O-])c1ccc(N2CCOCC2)cc1`, with -0.7% (inactive); and `COc1cccc2c1c(NS(=O)(=O)c1cn(C)cn1)nn2C`, with -5.19% (inactive); and `Cc1cc(C2=CSC3=NCCN23)ccc1Cl`, with -7.84% (inactive).
In the case of `Oc1[nH]c2ccc(F)cc2c1N=NC(=S)NC1CC2C=CC1C2` (stereo not drawn), the activation is -9.63% (inactive).

For the origin of these results see PubChem BioAssay AID833 (The Scripps Research Institute Molecular Screening Center, 2007).
